This note sets out measurements from PubChem BioAssay.

For experiment [1], the system named is Human papillomavirus type 1a protein E7 (residues 44-93). Nature of the experiment: small molecules binding HPV E7 44-93 – biochemical, small-molecule microarray, residues 44-93, 635 nm fluorescence, primary screen (AID 1108).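 Note: E7 fragment applied at 1 µg/mL in TBST for 1 h at 4 C; score combines spot fluorescence with its signal to noise ratio.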 The note with it: fluorescence 635 nm, higher = more signal.
Experiment [2] in a line: hepatitis C replication reporter changes, two-sided – Huh7 cells, luciferase reporter, HCV replication inhibitor project, primary screen (AID 1109).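 Note: huh7 hepatoma cells harbouring a luciferase neomycin HCV replicon reporter; luciferase luminescence as measure of HCV replicon replication; test concentration not given here.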 Conditions: Huh7 HCV replicon luciferase reporter, 48 h; higher = more signal.
Experiment [3] has as its target Left-right determination factor 2 (Homo sapiens) (UniProt O00292). Put plainly: small molecules binding LEFTY2 protein – biochemical, small-molecule microarray, 635 nm fluorescence scan, primary screen (AID 1110). Conditions: higher = more signal.
Experiment [4] has as its target Calmodulin-1 (Homo sapiens) (UniProt P0DP23). Put plainly: small molecules binding calmodulin-1 with EGTA – biochemical, small-molecule microarray, Cy5-labelled CALM1, profiling panel (AID 1111).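 Note: labelled calmodulin applied in Tris saline Tween buffer holding calcium plus EGTA and DTT.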 Conditions: Cy5-CALM1 binding fluorescence, higher = more signal.
The target is the same in experiment [5]. Nature of the experiment: small molecules binding Ca-loaded calmodulin-1 – biochemical, small-molecule microarray, Cy5-labelled CALM1, plus calcium, artefact control for SMM control-protein annotation, profiling panel (AID 1112).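 Note: score merges spot fluorescence with signal to noise from triplicate slides.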 The note with it: Cy5-CALM1 binding fluorescence, higher = more signal.
Experiment [6] is described as follows: probe aWnt5a binding to arrayed compounds – biochemical, biotinylated probe, 635/667 nm fluorescence, primary screen (AID 1113).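 Note: score merges 667 nm fluorescence intensity with signal-to-noise per printed feature.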 The note with it: small-molecule microarray, higher = more signal.
The nature of experiment [7]: probe aShh binding to arrayed compounds – biochemical, biotinylated probe, 635/667 nm fluorescence, primary screen (AID 1114).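 Note: probe is biotin-labelled aShh protein from a stem cell growth factor screen; measures binding of labelled protein to compounds printed on the slide; score merges feature fluorescence at 667 nm with signal-to-noise.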 Conditions: small-molecule microarray, higher = more signal.
Experiment [8] is described as follows: probe aNog binding to arrayed compounds – biochemical, biotinylated probe, 635/667 nm fluorescence, primary screen (AID 1115).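 Note: probe is biotinylated aNog protein used at 0.15 µg/mL for 1 h at 4 C; z-score combines 667 nm fluorescence of each spot with its signal to noise.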 The note with it: small-molecule microarray, higher = more signal.
Experiment [9] concerns the target Torsin-1A-interacting protein 1 (Homo sapiens) (UniProt Q5JTV8). Put plainly: compound microarray binding of lysate hLAP1 – cell lysate, small-molecule microarray, COS7 lysate, 635/667 nm fluorescence, primary screen (AID 1116). Conditions: 635 nm fluorescence, higher = more signal.
Experiment [10] addresses Alpha-bungarotoxin (Bungarus multicinctus) (UniProt P60615). Put plainly: compounds binding labelled alpha-BTX control protein – biochemical, small-molecule microarray, Alexa647 label, 635/667 nm fluorescence, artefact control for SMM control protein annotation, profiling panel (AID 1117). The note with it: alpha-BTX-A647 binding fluorescence, higher = more signal.
The next experiment concerns the target Albumin (Bos taurus) (UniProt P02769). Nature of the experiment: compounds binding labelled BSA control protein – biochemical, small-molecule microarray, Alexa647 label, 635/667 nm fluorescence, artefact control for SMM control protein annotation, profiling panel (AID 1118).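 Note: score merges 667 nm emission intensity and signal-to-noise per printed compound spot.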 Conditions: BSA-A647 binding, fluorescence 635 nm, higher = more signal.
Experiment [11] in a line: probe aXIP binding to arrayed compounds – biochemical, NeuroSMM set, 635/667 nm fluorescence, primary screen (AID 1119).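 Note: probe is the protein aXip251-270 applied at 1 µg/mL to compound-printed slides; binding of probe to printed compounds measured as 667 nm fluorescence plus signal to noise.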 The note with it: small-molecule microarray, higher = more signal, called active from +8 up or from −8 down.
The nature of experiment [12]: probe aNOTCH3 binding on compound microarray – biochemical, small-molecule microarray, 635/667 nm fluorescence, primary screen (AID 1120).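 Note: probe is a biotin-tagged antibody raised against NOTCH3 rather than NOTCH3 protein; score merges spot fluorescence near 667 nm with spot signal to noise.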 Conditions: higher = more signal.
Experiment [13] can be described thus: probe aNOTCH2 binding on compound microarray – biochemical, small-molecule microarray, 635/667 nm fluorescence, primary screen (AID 1121).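 Note: score merges feature fluorescence read at 667 nm with its signal to noise.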 Conditions: higher = more signal.
Experiment [14] concerns the target Carbonic anhydrase 2 (Homo sapiens) (UniProt P00918). Put plainly: compounds binding carbonic anhydrase 2 – biochemical, small-molecule microarray, Alexa647-labelled CAII, profiling panel (AID 1122). The note with it: CAII-A647 binding fluorescence, higher = more signal.
A short description of experiment [15]: COS7 lysate on small-molecule microarray, probe aHis, 635 nm (AID 1123).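 Note: z-score combines 667nm fluorescence intensity with signal-to-noise per printed compound spot.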 Conditions: COS7 cell lysate, fluorescence, higher = more signal.
Experiment [16] in a line: probe aLAP1 signal on lysate-treated microarray – cell lysate, small-molecule microarray, COS7 lysate, primary screen (AID 1124).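 Note: lysate comes from COS7 cells expressing LAP1 and is applied at 0.3 µg/mL; score merges spot fluorescence near 667 nm with signal-to-noise over triplicate slides.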 The note with it: probe aLAP1, fluorescence, higher = more signal.
The next experiment concerns Sam68 (KHDRBS1). Put plainly: compounds binding KHDRBS1 protein – biochemical, small-molecule microarray, 635 nm fluorescence, primary screen (AID 1125).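 Note: score merges 667 nm channel intensity with signal to noise over triplicate slides.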 The note with it: higher = more signal.
Experiment [17] relates to Chordin-like protein 2 (CHRDL2). Nature of the experiment: compounds binding chordin-like 2 – biochemical, small-molecule microarray, 635 nm fluorescence, primary screen (AID 1126).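 Note: printed compound slides probed with Chrdl2 protein at 4 µg/mL for 1 h at 4 C; score merges 667 nm emission intensity with signal to noise over three replicate slides.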 The note with it: fluorescence 635 nm, higher = more signal.
The target of experiment [18] is Concanavalin-A (Canavalia ensiformis) (UniProt P02866). Put plainly: compounds binding concanavalin A lectin – biochemical, small-molecule microarray, Alexa647 label, 635 nm, artefact control for SMM control protein annotation, primary screen (AID 1127).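 Note: z combines 667 nm emission intensity with signal-to-noise across three replicate slides.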 Conditions: ConA-A647 binding fluorescence, higher = more signal.
Chain of Concanavalin-A (Canavalia ensiformis) (P02866 whole entry, looked up): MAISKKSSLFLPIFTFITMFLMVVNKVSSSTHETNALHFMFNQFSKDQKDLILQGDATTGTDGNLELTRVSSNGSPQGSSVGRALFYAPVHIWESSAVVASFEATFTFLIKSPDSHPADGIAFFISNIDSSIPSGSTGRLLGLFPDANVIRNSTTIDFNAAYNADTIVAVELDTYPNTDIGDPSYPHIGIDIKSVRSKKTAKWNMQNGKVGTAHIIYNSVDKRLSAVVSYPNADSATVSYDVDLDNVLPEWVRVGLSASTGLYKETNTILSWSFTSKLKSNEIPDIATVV

Each structure is given as a SMILES string. Calls of active or inactive are those of the source.

Chain of Albumin (Bos taurus) (P02769 whole entry, looked up): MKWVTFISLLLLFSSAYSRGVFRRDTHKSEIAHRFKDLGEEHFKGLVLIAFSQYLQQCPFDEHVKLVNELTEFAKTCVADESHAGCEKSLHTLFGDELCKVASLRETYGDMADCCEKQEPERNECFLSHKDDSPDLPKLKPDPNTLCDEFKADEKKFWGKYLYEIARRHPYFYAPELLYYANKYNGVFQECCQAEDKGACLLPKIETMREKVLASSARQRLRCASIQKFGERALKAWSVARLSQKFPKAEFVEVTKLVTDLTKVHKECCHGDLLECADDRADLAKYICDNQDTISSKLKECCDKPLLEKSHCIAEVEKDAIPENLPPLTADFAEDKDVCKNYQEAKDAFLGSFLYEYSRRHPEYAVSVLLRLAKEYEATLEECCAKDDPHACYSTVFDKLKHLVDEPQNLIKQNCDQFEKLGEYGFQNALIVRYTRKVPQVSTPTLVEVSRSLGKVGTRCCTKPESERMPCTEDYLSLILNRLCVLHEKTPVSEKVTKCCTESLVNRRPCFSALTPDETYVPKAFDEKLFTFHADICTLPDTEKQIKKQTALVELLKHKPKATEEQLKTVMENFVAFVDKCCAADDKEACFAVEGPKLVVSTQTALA
Chain of Torsin-1A-interacting protein 1 (Homo sapiens) (Q5JTV8 whole entry, looked up): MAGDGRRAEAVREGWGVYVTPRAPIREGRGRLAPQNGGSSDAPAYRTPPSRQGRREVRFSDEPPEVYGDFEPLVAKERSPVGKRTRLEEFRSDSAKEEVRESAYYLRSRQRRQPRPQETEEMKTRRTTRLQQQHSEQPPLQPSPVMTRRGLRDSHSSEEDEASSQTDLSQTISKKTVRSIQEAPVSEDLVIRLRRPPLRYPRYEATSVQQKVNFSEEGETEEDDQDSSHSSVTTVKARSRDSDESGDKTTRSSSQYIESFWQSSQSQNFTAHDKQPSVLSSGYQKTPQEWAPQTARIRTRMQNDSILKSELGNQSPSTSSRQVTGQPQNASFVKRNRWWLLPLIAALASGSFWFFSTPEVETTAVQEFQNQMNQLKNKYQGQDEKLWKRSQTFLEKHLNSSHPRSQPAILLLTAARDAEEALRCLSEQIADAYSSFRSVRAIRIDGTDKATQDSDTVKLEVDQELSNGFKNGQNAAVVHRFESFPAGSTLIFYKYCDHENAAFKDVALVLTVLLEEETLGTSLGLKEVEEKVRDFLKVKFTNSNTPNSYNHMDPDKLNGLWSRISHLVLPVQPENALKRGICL
Chain of Left-right determination factor 2 (Homo sapiens) (O00292 whole entry, looked up): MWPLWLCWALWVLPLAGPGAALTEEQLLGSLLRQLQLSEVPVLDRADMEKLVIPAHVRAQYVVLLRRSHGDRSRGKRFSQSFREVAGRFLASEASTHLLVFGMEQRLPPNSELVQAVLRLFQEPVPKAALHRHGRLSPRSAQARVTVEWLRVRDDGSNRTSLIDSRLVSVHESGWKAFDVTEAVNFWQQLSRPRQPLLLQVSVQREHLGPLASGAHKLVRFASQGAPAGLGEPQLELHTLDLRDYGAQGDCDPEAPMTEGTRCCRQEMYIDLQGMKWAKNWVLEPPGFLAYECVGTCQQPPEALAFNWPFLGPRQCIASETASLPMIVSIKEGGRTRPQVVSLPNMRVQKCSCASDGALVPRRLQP
Chain of Alpha-bungarotoxin (Bungarus multicinctus) (P60615 whole entry, looked up): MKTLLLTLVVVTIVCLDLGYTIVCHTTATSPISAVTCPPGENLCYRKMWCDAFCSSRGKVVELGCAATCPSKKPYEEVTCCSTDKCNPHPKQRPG

Regarding `C=CC[C@]1(C(=O)N(C)C)N=C(c2ccc(OCCCO)cc2)O[C@H]1c1ccccc1N=[N+]=[N-]`, the composite z-score in experiment [1] is 1.4; in [3], -0.406; in experiment [4], 2.27; in experiment [5], 0.116; in experiment [6], 0.0559; in experiment [7], 0.158. Besides, the composite z-score in experiment [8] is -0.0009; in [9] it was 0.959; in experiment [10], 2.03; in the experiment with Albumin (Bos taurus), 1.07; in experiment [12], 0.266; in experiment [13], 0.0805. Also, the composite z-score was 0.489 in [14]; 2.81 in [15]; 0.55 in [16]; 1.3 in the experiment on Sam68 (KHDRBS1); -0.811 in experiment [17]; 0.877 in experiment [18]. The z-score in experiment [2] was -0.277. Also, the composite Z-score in experiment [11] was 0.298 (inactive).

For the compound `Cc1ccc(S[C@]2(C(=O)NC3CC3)CC(=O)N(Cc3ccccc3Cl)[C@@H]2c2ccc(CO)cc2I)cc1`, the composite z-score in experiment [1] is 1.45; in experiment [3] it was -0.355; in experiment [4], 0.156; in [5] it was -0.274; in experiment [6], 0.109; in experiment [7], 0.0062. Also, the composite z-score in experiment [8] is -0.429; in experiment [9], 0.769; in experiment [10], 0.939; with Albumin (Bos taurus) it was 0.257; in [12], -0.0967; in experiment [13], -0.0419. The composite z-score is 0.68 in experiment [14]; 2.52 in experiment [15]; 0.944 in experiment [16]; 1.13 in the experiment on Sam68 (KHDRBS1); 0.506 in experiment [17]; 0.904 in experiment [18]. Further, the z-score in [2] was -1.57. Moreover, the composite Z-score in experiment [11] is 0.331 (inactive).

As to `CC[C@@H]1[C@H]2C3C(=O)N(CC)C(=O)C3CC(=O)[C@H]2[C@H](c2ccc(C)cc2)N1S(=O)(=O)c1ccc(C)cc1` (stereo not given in full), the composite z-score was 1.4 in [1]; 0.174 in experiment [3]; 1.01 in experiment [4]; 0.715 in experiment [5]; -0.124 in [6]; -0.0035 in experiment [7]. Moreover, the composite z-score is -0.115 in experiment [8]; -0.154 in experiment [9]; 0.484 in experiment [10]; 0.779 with Albumin (Bos taurus); 0.0271 in [12]; -0.0468 in experiment [13]. The composite z-score in experiment [14] is 0.512; in experiment [15] it was 1.21; in [16], -0.357; with Sam68 (KHDRBS1), 1.33; in experiment [17], -0.49; in experiment [18], 0.914. The compound also gave a z-score in [2] of -2.17. For the same compound, in experiment [11], the composite Z-score was -0.337 (inactive).

For the compound `O=C1O[C@@H](c2ccccc2)[C@@H](c2ccccc2)N2[C@@H](c3ccc(O)cc3)[C@]3(C(=O)Nc4ccc(C#CC5=CCCCC5)cc43)[C@@H](C(=O)N3CCN(c4ncccn4)CC3)[C@H]12`, the composite z-score was 1.17 in experiment [1]; 0.333 in experiment [3]; 1.19 in [4]; -0.581 in experiment [5]; -0.0459 in experiment [6]; 0.0756 in [7]. The composite z-score in experiment [8] is -0.14; in [9], 0.951; in [10] it was 0.862; with Albumin (Bos taurus) it was 0.475; in experiment [12] it was -0.0328; in experiment [13], -0.111. The composite z-score stood at 0.573 in [14]; 1.72 in experiment [15]; 0.299 in experiment [16]; 1.29 in the experiment on Sam68 (KHDRBS1); 0.363 in experiment [17]; 1.11 in experiment [18]. The compound also displayed a z-score in experiment [2] of -1.9. The composite Z-score in [11] was 0.131 (inactive).

In the case of `CC(C)(C)N1CC=CC23O[C@@H]4C=CCOC(=O)[C@@H]4[C@H]2C(=O)N(CCCO)[C@@H]3C1=O` (stereo not given in full), the composite z-score in experiment [1] was -0.62; in experiment [3] it was -2.12; in experiment [4] it was -1.03; in [5], 0.392; in experiment [6], -0.232; in [7] it was -0.297. Also, the composite z-score in [8] was -0.425; in experiment [9], 0.412; in [10] it was -2.03; with Albumin (Bos taurus) it was -1.37; in experiment [12], -0.478; in experiment [13], -0.179. The composite z-score in experiment [14] was 0.917; in experiment [15] it was 0.216; in experiment [16] it was -0.343; in the experiment on Sam68 (KHDRBS1), -1.01; in [17] it was -1.64; in experiment [18] it was -1.62. In [2], this compound returned a z-score of 0.104. For the same compound, the composite Z-score in experiment [11] was 0.701 (inactive).
